# Measurements from PubChem BioAssay (NCI).
# About 83,000 compounds went through this panel and 20% of them were active in at least one assay; those are over-represented in the sample as a whole.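 Treatment: one concentration, 48 hours, 96-well format. Scoring: percent growth, with anything below 10 considered active.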 A number with no mark means an inactive call. Calls of active or inactive are those of the source.
# Tests used:
# Assay in all cases: NCI-60 one-dose screen, 48 h (100 = growth as untreated, 0 = no growth, -100 = all killed)
# Conditions in all cases: 10 µM unless noted
# HCT-15 colon = test system: HCT-15 colon
# HT29 colon = test system: HT29 colon
# SNB-75 CNS = test system: SNB-75 CNS
# SNB-19 CNS = test system: SNB-19 CNS
# U251 CNS = test system: U251 CNS
# PC-3 prostate = test system: PC-3 prostate
# SK-MEL-5 melanoma = test system: SK-MEL-5 melanoma
# UACC-62 melanoma = test system: UACC-62 melanoma
# SK-MEL-28 melanoma = test system: SK-MEL-28 melanoma
# SK-MEL-2 melanoma = test system: SK-MEL-2 melanoma
# EKVX NSCLC = test system: EKVX NSCLC
# SN12C renal = test system: SN12C renal
# UO-31 renal = test system: UO-31 renal
# TK-10 renal = test system: TK-10 renal
# ACHN renal = test system: ACHN renal
# CAKI-1 renal = test system: CAKI-1 renal
# A498 renal = test system: A498 renal
# CCRF-CEM leukemia = test system: CCRF-CEM leukemia
# MOLT-4 leukemia = test system: MOLT-4 leukemia
# LOX IMVI melanoma = test system: LOX IMVI melanoma
SMILES,growth (HCT-15 colon),growth (HT29 colon),growth (SNB-75 CNS),growth (SNB-19 CNS),growth (U251 CNS),growth (PC-3 prostate),growth (SK-MEL-5 melanoma),growth (UACC-62 melanoma),growth (SK-MEL-28 melanoma) [%],growth (SK-MEL-2 melanoma),growth (EKVX NSCLC),growth (SN12C renal),growth (UO-31 renal),growth (TK-10 renal) [%],growth (ACHN renal),growth (CAKI-1 renal),growth (A498 renal),growth (CCRF-CEM leukemia),growth (MOLT-4 leukemia),growth (LOX IMVI melanoma)
O=C1NC(=S)/C(=C/c2cn(-c3ccccc3)nc2-c2ccccc2)S1,20%,22.9%,80.7%,14.3%,14.6%,34.9%,-42.3% (active),6.83% (active),20.5,-4.17% (active),2.24% (active),16%,16.7%,34.3,20.1%,28.3%,-4.62% (active),30.9%,33.5%,
COc1ccc(-c2nnc3c(/C=C/c4ccc(Br)cc4)nc4ccccc4n23)cc1,-60.7% (active),-34.1% (active),83.4%,86.3%,68.4%,86.4%,49.4%,40.8%,72.4,92.9%,54%,-22.7% (active),41.1%,,23%,27.8%,92.6%,8.22% (active),1.9% (active),
Nc1nn2c(-c3cc4ccccc4oc3=O)ccnc2c1N=Nc1ccccc1,82.5%,124%,40%,4.86% (active),6.17% (active),82.5%,67.6%,92.7%,90.2,97.4%,66.9%,48.6%,63.2%,103,54.9%,81.8%,111%,101%,113%,
Cc1nc2sccn2c1-c1nnc(SCC(C)C)o1,77.2%,79.9%,73.7%,78.7%,78.2%,83.1%,89.4%,77.2%,104,92.1%,74.5%,88.4%,67.7%,127,87.8%,76.7%,98.5%,51.6%,84.1%,
Nc1nnc(CS(=O)(=O)c2ccccc2)s1,99.9%,94.6%,102%,103%,95.6%,93%,131%,91%,112,113%,103%,106%,77.1%,98.7,104%,88.8%,137%,102%,103%,
COc1c(B(O)O)cc(F)cc1-c1nc2c(F)cc3[nH]ncc3c2c2c1CCCC2,4.25% (active),21.1%,-78.1% (active),7.54% (active),10.8%,12.8%,7.04% (active),-7% (active),25.7,46.8%,13.5%,17.2%,3.57% (active),21.3,4.28% (active),0.122% (active),-30.7% (active),-3.23% (active),17%,
CS(=O)(=O)Nc1cccc(-n2cnc3cc(-c4ccc(O)cc4)ccc32)c1,30.9%,16%,53.8%,25.4%,26.2%,45.8%,19.7%,26.3%,63.2,27.2%,51.6%,41.1%,44.3%,93,49.7%,30.6%,149%,22.2%,24.4%,
COc1cc(/C=N/NC(=O)c2ccc(OCc3nc4ccc(C)cc4[nH]3)cc2)cc(OC)c1OC,38.9%,18.9%,135%,66.2%,29%,49.7%,18.3%,29.9%,39.4,68.1%,72.4%,56.4%,66.2%,83.2,69.6%,50.5%,116%,7.65% (active),4.5% (active),
O=C1Nc2cc(-c3ccc(NS(=O)(=O)c4ccc(F)c(Cl)c4)cc3)ccc2/C1=C/c1ccc[nH]1,14%,-18.4% (active),62.7%,46.6%,2.34% (active),30.2%,58.8%,32.9%,41.4,55.8%,1.79% (active),55.3%,35.6%,,,33%,52.1%,39.7%,11.7%,
O=C(CSc1nc2ccccc2c(=O)[nH]1)NNC(=O)c1ccccc1Cl,107%,109%,72.6%,92.4%,96.3%,123%,106%,110%,148,105%,109%,112%,91.2%,,112%,90.4%,100%,120%,111%,
N#Cc1ccc(C(=O)CSc2nc3c(c(Nc4ccc(S(N)(=O)=O)cc4)n2)CCC3)cc1,49.9%,55.8%,8.38% (active),-13.3% (active),-85.2% (active),65.3%,71.9%,83.1%,48.5,87.4%,49.8%,35.3%,66.8%,55.2,10.9%,39.1%,137%,81.1%,73.3%,
COc1ccc(-c2cc(-c3cc(C(C)C)c(O)cc3C)nn2-c2ccc(S(N)(=O)=O)cc2)cc1,3.06% (active),88.4%,-0.16% (active),30%,,49.3%,48.6%,21.5%,58.8,54.7%,61.1%,16%,39.1%,58,55.8%,63.9%,87.7%,12.2%,14.7%,22.6%
O=C(CSc1nc2c(c(=O)[nH]1)CCCC2)Nc1ccccc1C(=O)O,98.3%,105%,125%,99.7%,103%,106%,99.3%,96.1%,112,98.9%,99.2%,93.3%,82.3%,,106%,89.5%,173%,101%,99.3%,
COc1cccc(NC(=O)c2ccc(NC(=O)CCl)s2)c1,-29.7% (active),-7.55% (active),74.6%,73.8%,,-12.4% (active),32.1%,-19.4% (active),51,79.6%,95%,-14.4% (active),62.1%,54.8,66.4%,53.8%,108%,1.03% (active),-7.31% (active),-94.9% (active)
Oc1ccc(F)c(Nc2nc(SCCN3CCOCC3)nc3c2cnn3CC(Cl)c2ccc(Br)cc2)c1 (configuration not stated),1.07% (active),8.07% (active),15.2%,46.1%,21.9%,7.79% (active),18.1%,20.8%,21,33.5%,30%,32.3%,16.9%,68.6,16.5%,24%,63.1%,-3.71% (active),6.17% (active),
Nc1nnc(-c2cncc(Br)c2)c(-c2c[nH]c3ccc(Br)cc23)n1,37.1%,35.6%,50.5%,59.5%,63%,56%,31.1%,55.2%,67.5,55.4%,65.7%,57.6%,,97.7,56.5%,46%,,44.1%,33%,
